Assays:
Experiment in all cases: PBM binding z-score (relative to random genomic background probes); higher = stronger binding; sequences stand for … in GC…GCGATTGACAGCGTAGAATGAAGG
[1] = tested on: PPARg:RXRa DBDmut IVT, anti-RXR (DBD mutation: RXRa K156A/R161A, NR concentration 270 nM, RXRa partner concentration 90 nM)
Method in brief: (§1)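 Custom Agilent 4×180K protein-binding microarrays carried double-stranded probes. Their 34-nt variable regions held direct-repeat seeds, single-nucleotide variants, half-site ablations and random human genomic background sequences. Arrays were incubated 1 h with ligand-free nuclear receptor dimers in PBS pH 7.4, 2% milk, 0.02% Triton X-100, 1 mM DTT, 0.2 mg/mL BSA and 0.4 mg/ml salmon testes DNA. Antibodies against each partner (one per run) detected binding, and scanned fluorescence was regression-normalized. Binding z-scores use random background probes as reference.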

[2] = tested on: PPARg:RXRa IVT, anti-PPARg (NR concentration 270 nM, RXRa partner concentration 90 nM)
Method in brief: as §1

[3] = tested on: PPARg DBDmut:RXRa IVT, anti-PPARg (DBD mutation: PPARg1 K132A/R137A, NR concentration 270 nM, RXRa partner concentration 90 nM)
Method in brief: as §1

[4] = tested on: PPARg DBDmut IVT, anti-PPARg (DBD mutation: PPARg1 K132A/R137A, NR concentration 270 nM)
Method in brief: as §1

[5] = tested on: PPARg homodimer (NR concentration 180 nM)
Method in brief: as §1

[6] = tested on: PXR:RXRa (NR concentration 270 nM, RXRa partner concentration 90 nM)
Method in brief: as §1

[7] = tested on: PXR homodimer (NR concentration 270 nM)
Method in brief: as §1

[8] = tested on: RARa:RXR (NR concentration 270 nM, RXRa partner concentration 90 nM)
Method in brief: as §1

[9] = tested on: RARa homodimer (NR concentration 270 nM)
Method in brief: as §1

[10] = tested on: RARb:RXRa (NR concentration 270 nM, RXRa partner concentration 90 nM)
Method in brief: as §1

| Sequence | PBM binding z-score [1] | PBM binding z-score [2] | PBM binding z-score [3] | PBM binding z-score [4] | PBM binding z-score [5] | PBM binding z-score [6] | PBM binding z-score [7] | PBM binding z-score [8] | PBM binding z-score [9] | PBM binding z-score [10] |
| --- | --- | --- | --- | --- | --- | --- | --- | --- | --- | --- |
| AATACCGGGTCATCGTAGGCCAGAGTACGCACAG | 2.9 | 4.61 | 2.58 | 2.08 | 2.01 | 4.56 | 0.459 | 4.53 | 0.886 | 3.67 |
| TATACAGGGTCAAAGGCAAGAGTACGAATGTCGA | 2.4 | 4.77 | 3.32 | 1.87 | 2.27 | 3.86 | 1.15 | 5.3 | 1.42 | 4.43 |
| CGTCCAAGGTCATAGGAGGGCAGTGAAGACAGAT | 3.1 | 3.89 | 1.14 | 0.568 | 2.4 | 6.12 | 1.56 | 4.4 | 0.613 | 5.06 |
| ATCGGAAGGTCGTGAGGTGAGTATACAGAAAGGC | -0.372 | 1.37 | -0.0584 | 0.491 | 1.77 | 1.71 | 0.639 | 2.72 | 1.05 | 2.83 |
| ACTAGCTGGTCAGCTGAGGTCACACACAATTCGG | 0.832 | 1.83 | 0.106 | -0.428 | 2.22 | 5.58 | 1.11 | 4.93 | 0.527 | 3.69 |
| GATACACGGTCAGCTAGAGGCCAGAGTATGGAAA | -0.219 | 0.135 | -0.178 | -0.554 | 0.453 | -0.394 | -0.5 | 0.205 | -0.0449 | 2.51 |
| TCTGCTAGGTCAACGATGGTTAGCTAATCTGCTA | 4.04 | 4.11 | 0.206 | 0.0855 | 0.625 | 1.24 | -0.803 | 2.11 | -0.888 | 4.14 |
| ACTAGCAGGCCAAGGGTCACGCAAGATTAGTCCG | 1.52 | 4.53 | 0.585 | -0.153 | 2.62 | 4.25 | -0.0194 | 5.33 | 0.787 | 4.2 |
| TATACAGGGTCAAAGGCCACAGTACGAATGTCGA | 2.84 | 5.48 | 3.56 | 1.95 | 3.1 | 4.85 | 0.619 | 7.09 | 1.53 | 4.45 |
| AGTTAAAGTTCATCTAGGTAACGTAAGATATGCT | 1.51 | 3.39 | 1.68 | 1.41 | 2.77 | 4.75 | 6.53 | 3.23 | 2.39 | 4.79 |
| TCATATAGGTAAATACTAGGTGAAAGTCCGATCT | 4.28 | 4.37 | 1.5 | 1.37 | 1.15 | 0.747 | 0.389 | 1.15 | 1.65 | 0.482 |
| TCATATAGTTAAACAGGTGAAAGTCCGTAAGTTA | 2.65 | 1.54 | 1.36 | 1.6 | 1.34 | 0.848 | 0.543 | 1.2 | 1.91 | 0.698 |
| CCAGACAGGTGAAAGGTGACTCAGTCTGGTACGC | 2.4 | 3.47 | 0.243 | -0.992 | 1.3 | 1.85 | 0.0178 | 2.91 | 0.796 | 1.96 |
| AATACAGGGTCACTAGGCCTGAGTAGGTACGAAT | 2.96 | 4.76 | 1.25 | 1.34 | 2.04 | 2.85 | 0.251 | 3.86 | 0.431 | 4.06 |
| TGTTAAAGTTCAAAGGTAACGTAAGTATCCACAC | 0.162 | 3.26 | 2.15 | 2.02 | 3.98 | 5.77 | 4.11 | 6.35 | 1.41 | 4.93 |
| AGAATGAGGTTACCAAAGATCAGGGAGACGCTTG | 3.87 | 3.22 | 1.19 | 0.476 | 0.567 | 1.53 | 0.0174 | 1.99 | 0.112 | 2.15 |
| TCTTGTAGATGAAGCAGGTTAAGAAAGCCTGAGT | 1.86 | 0.0295 | 0.394 | -0.11 | 0.107 | 0.195 | 0.164 | 0.228 | -0.232 | -0.0996 |
| TCTATCAGTTGAAGGGCAACCGACGAGTCCGTTT | 2.02 | 0.545 | -0.244 | 0.0205 | 0.44 | 0.571 | 0.541 | 0.596 | 0.00832 | 1.63 |
| AGAATGAGATTATACGTAGATCAGGGAAGAAAGT | -0.76 | -0.334 | 0.931 | 0.37 | -0.24 | -0.502 | 0.417 | -0.447 | 0.366 | -0.409 |

| Sequence | PBM binding z-score [1] | PBM binding z-score [2] | PBM binding z-score [3] | PBM binding z-score [4] | PBM binding z-score [5] | PBM binding z-score [6] | PBM binding z-score [7] | PBM binding z-score [8] | PBM binding z-score [9] | PBM binding z-score [10] |
| --- | --- | --- | --- | --- | --- | --- | --- | --- | --- | --- |
| CGTCCAAGGTCAAAGGAGGTCAGTGAAGACAGAT | 3.19 | 4.71 | 0.585 | -0.349 | 3.39 | 6.84 | 3.62 | 5.79 | 0.875 | 5.6 |
| TCGAGTAGGTTACCAAAGGGGCATTCAGCTTTCT | 3 | 2.74 | 0.155 | 0.119 | 0.4 | 0.735 | -0.508 | 0.81 | -0.941 | 1.37 |
| CCTTACGGGTCAAGGTTATAGTACGGGTGGTACG | 1.4 | 3.68 | 0.554 | -0.326 | 2.79 | 3.75 | 0.673 | 4.68 | 1.47 | 4.18 |
| TCTTGTAGATCAGCAGGTTTAGAAAGCTGGCCAA | 1.21 | -0.135 | -0.815 | -0.0639 | -0.866 | -0.251 | -0.893 | -0.334 | -0.74 | -0.387 |
| TTTTGTAGATCAATAGAGGTTAAGAAAGTGCGCT | 1.22 | 1.99 | 1.51 | 1.54 | 1.32 | 3.37 | 0.915 | 2.2 | 1.45 | 1.15 |
| CGACCTAGGTCAGAACAGGACAGTGAAGGATGAT | 2.58 | 2.09 | -0.486 | -0.795 | 1.04 | 1.42 | -0.195 | 0.948 | 0.342 | 3.33 |
| CATACAGGGTCAGCTAGGCCAGCGTAGGGACGGC | 1.15 | 2.23 | 0.338 | 0.666 | 1.25 | 2.09 | 0.247 | 2.95 | 0.0243 | 4.03 |
| CCTACTGGGCCACGAAAGGTCATTGAATCAGTGA | 5.88 | 5.52 | 0.0728 | -0.421 | 2.53 | 5.09 | 1.26 | 5.07 | 0.674 | 4.03 |
| CTACCAAGGTGAACAAGGTCGTGGATTACTATTC | 2.25 | 3.01 | 1.26 | -0.0966 | 1.98 | 2.46 | 0.298 | 2.92 | 0.0898 | 2.45 |
| ATCTCTAGGTAAGACTCAGTTCAGCGAAGAACGC | 1.67 | 1.01 | 0.389 | 0.673 | 0.96 | 0.943 | 1.37 | 0.477 | 1.01 | 0.277 |
| AATTACGGGTCAACGAGGTTATAGCACGCGTATA | 3.6 | 5.01 | 2.85 | 2.31 | 3.16 | 5.27 | 3.27 | 5.49 | 1.87 | 4.27 |
| AGTATGAGGTTAAGATCAGGGAAACAGAATACAT | 0.462 | 1.01 | 0.752 | 1.37 | 1.32 | 1.15 | 0.499 | 1.84 | 0.731 | 1.98 |
| GCTACAGGGTCAAGGCCAGAGTACGCGTATTGAT | 2.54 | 3.15 | -0.313 | 0.11 | 2.84 | 4 | 0.0658 | 4.7 | 0.58 | 4.59 |
| ACTTACGGGTCAACGAGGTTTTAGCACGCGTATA | 3.23 | 3.96 | 0.283 | 0.441 | 2.07 | 4.02 | -0.016 | 4.35 | 0.666 | 4.07 |
| AGAACGAGGGCACGCTGAGTTGATAGCTGAGTAG | 4.41 | 3.75 | 0.643 | 0.101 | 0.829 | 1.57 | 0.136 | 1 | -0.945 | 2.57 |
| CCGAGTAGGTTATGGGGCATCCAGGCAACGGTGA | 2.41 | 3.47 | 0.134 | -0.392 | 0.993 | -0.0112 | -0.414 | 0.287 | 0.0576 | 0.965 |
| CCAGACAGGAGAAAGGTAACTCAGTCTGGTACGC | 0.0518 | -0.161 | -0.761 | -0.621 | 0.229 | -0.00799 | 0.153 | 0.168 | 0.262 | 0.234 |
| TATACAGGGTCAAAGGCCAGAGTACGAATGTCGA | 2.36 | 5.11 | 2.18 | 1.49 | 2.55 | 4.55 | 0.583 | 5.75 | 0.928 | 4.5 |
| ATCTCTAGGTAAAAGTTCAGTGGATCCCGAGGAT | 2.25 | 3.58 | 1.28 | 1.66 | 1.32 | 2.05 | 1.71 | 1.76 | 1.18 | 2.41 |

From the supplement of paper PMC6555819
